Test results from PubChem BioAssay AID1159580 (chemical genetic matrix, 2015).
Hit rate of the full screen: of about 5,500 compounds, about 2,000 (36%) were called active. Inconclusive results (about 18%) are left out. Cut-off read from the data, not from the text of the source: active = normalized growth mostly below about 0.91 (no sharp cut-off); inconclusive = no clear call, values can overlap the other calls; inactive = mostly above about 0.92. Some of the results follow.

Experiment: chemical genetic growth profiling, strain panel (AID 1159580);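 note: tested at 20 µM; growth read once vehicle control cultures reached saturation at 30 °C; 1 = growth at the plate median or of vehicle wells; lower values mean less growth of the strain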
Details: S. cerevisiae deletion strains, growth OD

Measured: normalized growth

Clc1ccc(Cn2c(CN3CCCC3)nc3ccccc32)cc1
inactive: locus YAL040C, strain CLN3, hits give low values 1.01 | locus YCL061C, strain MRC1 (second series), hits give low values 0.996 | locus YDR150W, strain NUM1, hits give low values 0.996 | locus YDR363W, strain ESC2, hits give low values 0.999 | locus YER002W, strain NOP16, hits give low values 1.01 | locus YNL128W, strain TEP1, hits give low values 1.04 | locus YNL175C, strain NOP13, hits give low values 1.02 | locus YNL197C, strain WHI3, hits give low values 1.04 | locus YNL224C, strain SQS1, hits give low values 1.02 | locus YNL322C, strain KRE1, hits give low values 0.989 | locus YOR083W, strain WHI5 (second series), hits give low values 1.02 | locus YPL055C, strain LGE1, hits give low values 0.932
